Test results taken from ChEMBL document CHEMBL3988442, “University of Dundee, Small-Polar-MMV Screening Library” (2021).
Out of some 85,000 compounds screened, about 440 (0.52%) showed an effect of 50% or more. Shown is part of a subset that was picked to be rich in strong results.

Test: In vitro enzyme assay to detect hydrolysis of chlorophenol red-beta-D-[…] directly proportional to the number of Toxoplasma stably expressing beta-galactosidase
Format: functional, organism-based, Toxoplasma gondii
Set-up: scale not given: in the data most compounds retested in dose-response had high values

Row | Compound | Percent Effect (10 µM) [%] | Percent Effect (50 µM) [%]
1 | Cc1nc(NCc2cccnc2)c2c(n1)c(C)nn2C | -7.547 | –
2 | CCc1nc(NCc2ccccn2)c2c(n1)c(C)nn2C | 20.03 | –
3 | CCN1CC2(CC1=O)CN(Cc1cnn(C)c1)CCN(C(=O)C(C)C)C2.O=C(O)C(F)(F)F (centres undefined) | -2.705 | –
4 | CC(C)Cn1cc(NC(=O)N2CCCC2)cn1 | -15.58 | –
5 | Cc1ccc(CNC(=O)c2cc(C)n(C)n2)o1 | 75.49 | –
6 | Cc1oc(C(C)C)cc1C(=O)N1CCN(c2cnn(C)c(=O)c2)CC1 | 15.5 | –
7 | COCC(=O)NCCc1cc(Cl)c2c(c1)OCCO2 | – | -0.1362
8 | CC(C)Cn1cc(NC(=O)N2CCC(O)C2)cn1 (centres undefined) | – | 99.23
9 | Cc1cc(NC(=O)c2ccc(S(C)(=O)=O)cc2)no1 | – | 1.537
10 | CC1C(=O)NCCN1C(=O)c1cc(-c2ccco2)on1 (centres undefined) | – | 0.5841
11 | O=C1COCC(Cc2ccccc2)N1 (centres undefined) | – | -23.94
12 | NCCc1n[nH]c(=O)n1-c1ccc2c(c1)OCO2 | – | -0.07643
13 | COc1ccc(-c2cncc(N)c2)cc1CO | – | 96.02
14 | Cc1c(S(=O)(=O)N2CCC(N)CC2)cnn1C | – | -0.6017
15 | CCS(=O)(=O)CCNC(C)(CO)C1CCCCC1 (centres undefined) | – | -6.595
16 | CCN1CC2(CC1=O)CN(Cc1ccncc1)CCN(C(=O)C(C)C)C2.O=C(O)C(F)(F)F.O=C(O)C(F)(F)F (centres undefined) | 78.24 | –
17 | NC(=O)c1ccc(CNC2CC2)c(F)c1 | – | -8.127

Row | Compound | Percent Effect (10 µM) [%] | Percent Effect (50 µM) [%]
18 | CN(C)CC1CNCCO1 (centres undefined) | – | -14.23
19 | CCC(C)N(CC(=O)OC)Cc1nccn1C (centres undefined) | – | 1.211
20 | COc1c(C(=O)N2CCOCC2)cnc2c1c(C)nn2C | -14.92 | –
21 | CC(C)C(NC(=O)c1ccco1)C(=O)N1CCOCC1 (centres undefined) | – | -3.141
22 | COc1c(C(=O)N2CCNC(=O)C2)cnc2c1c(C)nn2C | 0.4571 | –
23 | O=C(CN1CCN(CCO)CC1)Nc1ccc(Br)cn1 | – | 2.183
24 | CCOc1c(OC)cc(CN)cc1OC | – | -2.331
25 | CCN1CCCC1CNC(=O)CN(C)S(C)(=O)=O (centres undefined) | – | -8.865
26 | CNCCCNS(=O)(=O)c1ccc(Br)c(C(C)=O)c1 | – | 7.594
27 | Cc1cc(CN(C)C(=O)C2CCCN2S(C)(=O)=O)no1 (centres undefined) | – | -2.48
28 | CC(=O)NC(C)C(=O)Nc1ccc2ccccc2c1 (centres undefined) | – | -30.81
29 | CC1CCN(C(=O)CN2CC(c3nc(C4CC4)no3)C2)CC1.O=C(O)C(=O)O | -17.41 | –
30 | N#Cc1ccc(C2NC(=O)c3cccnc3N2)cc1 (centres undefined) | – | 98.73
31 | CN(CCN1CCCC1=O)C(=O)c1ncccc1Br | – | -6.361
32 | O=C(N[C@H]1CCCNC1)c1ccc(F)cc1F | – | -5.906
33 | Cc1cccc(C)c1OCC(=O)N1CCOCC1c1ncon1 (centres undefined) | 56.8 | –
34 | CCc1nc(CN2CCCC2C(=O)N(C)C)cs1 (centres undefined) | – | 6.641
